Reference: PubChem BioAssay
Where “and” joins values, the source holds several entries; their conditions need not be identical. Equal entries are not always repeated. Results filed as inconclusive are left out. Calls of active or inactive are those of the source.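 Rule for the calls, unless noted: active = normalized viability below 100% at a tested concentration; inactive = the rest.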

Legend:
[1] = viability loss in pontine glioma line – cell-based, SU-DIPG-XXV, MIPE5.0, CellTiter-Glo, qHTS, dose response (AID 1347065; cut-off not given, nearly all actives have AC50 up to about 26 µM;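 note: cells exposed to compound for 48 hours before ATP readout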); conditions: CellTiter-Glo ATP luminescence
[2] = growth inhibition of DIPG cells – cell-based, MIPE4.0 library, CellTiter-Glo luminescence, qHTS (AID 1347066; cut-off not given, nearly all actives have AC50 up to about 30 µM;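 note: cells exposed to compound for 48 hours before readout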); conditions: SU-DIPG-VI viability, CellTiter-Glo ATP luminescence
[3] = JHH-DIPG-1 glioma cell viability, MIPE5.0 library, CellTiter-Glo luminescence, qHTS (AID 1347067; cut-off not given, nearly all actives have AC50 up to about 26 µM;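 note: cells exposed to compound for 48 hours before readout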); conditions: JHH-DIPG-1 glioma viability, CellTiter-Glo ATP luminescence
[4] = growth inhibition of DIPG cells – cell-based, MIPE5.0 library, qHTS (AID 1347068; cut-off not given, nearly all actives have IC50 up to about 30 µM); conditions: SU-DIPG-XXV viability
[5] = MELAS cybrid and Rieske KO viability enhancers – cell-based, MELAS cybrids, Rieske KO mouse fibroblasts, CellTiter-Glo, primary screen (AID 1508586;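 active = mean z-score across replicates of 1.96 or higher in either the MELAS or the Rieske mutant cell line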;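 note: z relative to plate mean and SD of compound and empty wells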); conditions: low glucose
[6] = drug combination growth inhibition, ovarian cancer – cell-based, oncology-focused library, rucaparib conditional, profiling panel (AID 1508598); conditions: patient-derived ovarian cancer cells, CellTiter-Glo viability, 144 h, stronger effect = lower value
[7] = viability loss with induced miR-34 in A549 – imaging, A549 dox-inducible miR-34, nuclei and caspase counts, primary screen (AID 1347080;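 active = compounds whose cell count with miR-34 switched on is under 0.7 times the count with it off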); conditions: A549 miR-34 inducible, Hoechst nuclei count, 48 h
[8] = compounds altering HSF1 focus formation in cells – imaging, Selleck Cancer Library (AID 1347162; in the data active = plate-normalised HSF1 focus index below about 0.46); conditions: human cells, HSF1 nuclear foci imaging, at 10 µM; SSMD: measured here: HSF1 foci SSMD mean; cell count: measured here: cell number; plate-normalised HSF1 focus index: stronger effect = lower value
[9] = MELAS cybrid survival, CellTiter-Glo 48 h, stronger effect = higher value
[10] = Rieske KO mouse fibroblast survival, CellTiter-Glo 72 h
[11] = at 0.000305 µM, OCI-C5x cells, with rucaparib 10 µM, 100% = cells with rucaparib alone
[12] = at 0.000305 µM, OCI-C5x cells, without rucaparib
[13] = at 0.000305 µM, OCI-P5x cells, with rucaparib 20 µM, 100% = cells with rucaparib alone
[14] = at 0.000305 µM, OCI-P5x cells, without rucaparib
[15] = at 0.00122 µM, OCI-C5x cells, with rucaparib 10 µM, 100% = cells with rucaparib alone
[16] = at 0.00122 µM, OCI-C5x cells, without rucaparib
[17] = at 0.00122 µM, OCI-P5x cells, with rucaparib 20 µM, 100% = cells with rucaparib alone
[18] = at 0.00122 µM, OCI-P5x cells, without rucaparib
[19] = at 0.00488 µM, OCI-C5x cells, with rucaparib 10 µM, 100% = cells with rucaparib alone
[20] = at 0.00488 µM, OCI-C5x cells, without rucaparib
[21] = at 0.00488 µM, OCI-P5x cells, with rucaparib 20 µM, 100% = cells with rucaparib alone
[22] = at 0.00488 µM, OCI-P5x cells, without rucaparib
[23] = at 0.0195 µM, OCI-C5x cells, with rucaparib 10 µM, 100% = cells with rucaparib alone
[24] = at 0.0195 µM, OCI-C5x cells, without rucaparib
[25] = at 0.0195 µM, OCI-P5x cells, with rucaparib 20 µM, 100% = cells with rucaparib alone
[26] = at 0.0195 µM, OCI-P5x cells, without rucaparib
[27] = at 0.0781 µM, OCI-C5x cells, with rucaparib 10 µM, 100% = cells with rucaparib alone
[28] = at 0.0781 µM, OCI-C5x cells, without rucaparib
[29] = at 0.0781 µM, OCI-P5x cells, with rucaparib 20 µM, 100% = cells with rucaparib alone
[30] = at 0.0781 µM, OCI-P5x cells, without rucaparib
[31] = at 0.313 µM, OCI-C5x cells, with rucaparib 10 µM, 100% = cells with rucaparib alone
[32] = at 0.313 µM, OCI-C5x cells, without rucaparib
[33] = at 0.313 µM, OCI-P5x cells, with rucaparib 20 µM, 100% = cells with rucaparib alone
[34] = at 0.313 µM, OCI-P5x cells, without rucaparib
[35] = at 1.25 µM, OCI-C5x cells, with rucaparib 10 µM, 100% = cells with rucaparib alone
[36] = at 1.25 µM, OCI-C5x cells, without rucaparib
[37] = at 1.25 µM, OCI-P5x cells, with rucaparib 20 µM, 100% = cells with rucaparib alone
[38] = at 1.25 µM, OCI-P5x cells, without rucaparib
[39] = at 5 µM, OCI-C5x cells, with rucaparib 10 µM, 100% = cells with rucaparib alone
[40] = at 5 µM, OCI-C5x cells, without rucaparib
[41] = at 5 µM, OCI-P5x cells, with rucaparib 20 µM, 100% = cells with rucaparib alone
[42] = at 5 µM, OCI-P5x cells, without rucaparib
[43] = stronger effect = lower value, cell number ratio, induced over uninduced
[44] = measured here: relative caspase fold change +Dox/-Dox
[45] = measured here: total cells with miR-34 induction, stronger effect = lower value
[46] = measured here: total cells without miR-34 induction

For Cc1nc2ccc(CN(C)c3ccc(C(=O)N[C@@H](CCC(=O)O)C(=O)O)s3)cc2c(=O)[nH]1, the outcome [1] was “inactive”, the outcome [2] was “inactive” and the outcome [3] was “inactive”. For the same compound, the outcome [4] was “inactive”, the z-score [5, 9] was -0.789 (inactive) and the z-score [5, 10] was -1.02. For the same compound, the viability [6, 11] was 114% (inactive), the viability [6, 12] was 92.6% (active) and the viability [6, 13] was 107% (inactive). For the same compound, the viability [6, 14] was 104% (inactive), the viability [6, 15] was 115% (inactive) and the viability [6, 16] was 84.6% (active). For the same compound, the viability [6, 17] was 108% (inactive), the viability [6, 18] was 106% (inactive) and the viability [6, 19] was 72.8% (active). For the same compound, the viability [6, 20] was 55.7% (active), the viability [6, 21] was 114% (inactive) and the viability [6, 22] was 109% (inactive). For the same compound, the viability [6, 23] was 19.2% (active), the viability [6, 24] was 17.1% (active) and the viability [6, 25] was 116% (inactive). The viability [6, 26] was 110% (inactive), the viability [6, 27] was 16.3% (active) and the viability [6, 28] was 17.6% (active). The viability [6, 29] was 118% (inactive), the viability [6, 30] was 111% (inactive) and the viability [6, 31] was 15.6% (active). The viability [6, 32] was 19.3% (active), the viability [6, 33] was 119% (inactive) and the viability [6, 34] was 111% (inactive). For the same compound, the viability [6, 35] was 14.5% (active), the viability [6, 36] was 17.5% (active) and the viability [6, 37] was 111% (inactive). The viability [6, 38] was 116% (inactive), the viability [6, 39] was 16.1% (active) and the viability [6, 40] was 19.3% (active). For the same compound, the viability [6, 41] was 124% (inactive) and the viability [6, 42] was 113% (inactive).
For COc1cc2c(N3CCN(C(=O)Nc4ccc(OC(C)C)cc4)CC3)ncnc2cc1OCCCN1CCCCC1, the outcome [1] was “inactive”, the outcome [3] was “inactive” and the outcome [4] was “inactive”. For the same compound, the fold change [7, 43] was 0.882 (inactive) and 0.979 (inactive), the fold change [7, 44] was 1.09 and 0.885 and the cell count [7, 45] was 7400 and 5330. For the same compound, the cell count [7, 46] was 8380 and 5450, the SSMD [8] was 0.871 and the cell count [8] was 7020. The plate-normalised HSF1 focus index [8] was 1.05 (inactive), the z-score [5, 9] was -0.531 (inactive) and the z-score [5, 10] was 0.343. For the same compound, the viability [6, 11] was 113% (inactive), the viability [6, 12] was 103% (inactive) and the viability [6, 13] was 86.7% (active). The viability [6, 14] was 88.3% (active), the viability [6, 15] was 104% (inactive) and the viability [6, 16] was 105% (inactive). The viability [6, 17] was 97% (active), the viability [6, 18] was 88.4% (active) and the viability [6, 19] was 112% (inactive). For the same compound, the viability [6, 20] was 97.5% (active), the viability [6, 21] was 114% (inactive) and the viability [6, 22] was 96.8% (active). The viability [6, 23] was 109% (inactive), the viability [6, 24] was 98.4% (active) and the viability [6, 25] was 130% (inactive). The viability [6, 26] was 92.4% (active), the viability [6, 27] was 113% (inactive) and the viability [6, 28] was 105% (inactive). For the same compound, the viability [6, 29] was 115% (inactive), the viability [6, 30] was 94.2% (active) and the viability [6, 31] was 119% (inactive). For the same compound, the viability [6, 32] was 113% (inactive), the viability [6, 33] was 146% (inactive) and the viability [6, 34] was 90.4% (active). For the same compound, the viability [6, 35] was 123% (inactive), the viability [6, 36] was 117% (inactive) and the viability [6, 37] was 105% (inactive). For the same compound, the viability [6, 38] was 90% (active), the viability [6, 39] was 158% (inactive) and the viability [6, 40] was 138% (inactive). For the same compound, the viability [6, 41] was 115% (inactive) and the viability [6, 42] was 86.2% (active).
For O=NN(CCCl)C(=O)NC1CCCCC1, the outcome [1] was “inactive”, the outcome [2] was “inactive” and the outcome [4] was “inactive”. For the same compound, the fold change [7, 43] was 0.819 (inactive) and 0.861 (inactive), the fold change [7, 44] was 1.64 and 1.87 and the cell count [7, 45] was 7170 and 7550. The cell count [7, 46] was 8750 and 8760, the SSMD [8] was 0.27 and the cell count [8] was 6620. The plate-normalised HSF1 focus index [8] was 1.01 (inactive), the z-score [5, 9] was -0.38 (inactive) and -0.0882 (inactive) and the z-score [5, 10] was 0.628 and -0.815. For the same compound, the viability [6, 11] was 106% (inactive), the viability [6, 12] was 116% (inactive) and the viability [6, 13] was 87.5% (active). The viability [6, 14] was 105% (inactive), the viability [6, 15] was 106% (inactive) and the viability [6, 16] was 123% (inactive). For the same compound, the viability [6, 17] was 100% (active), the viability [6, 18] was 107% (inactive) and the viability [6, 19] was 107% (inactive). The viability [6, 20] was 120% (inactive), the viability [6, 21] was 94.7% (active) and the viability [6, 22] was 109% (inactive). The viability [6, 23] was 121% (inactive), the viability [6, 24] was 122% (inactive) and the viability [6, 25] was 97.1% (active). For the same compound, the viability [6, 26] was 116% (inactive), the viability [6, 27] was 107% (inactive) and the viability [6, 28] was 121% (inactive). For the same compound, the viability [6, 29] was 97.7% (active), the viability [6, 30] was 112% (inactive) and the viability [6, 31] was 113% (inactive). The viability [6, 32] was 119% (inactive), the viability [6, 33] was 103% (inactive) and the viability [6, 34] was 119% (inactive). For the same compound, the viability [6, 35] was 115% (inactive), the viability [6, 36] was 125% (inactive) and the viability [6, 37] was 90.9% (active). The viability [6, 38] was 108% (inactive), the viability [6, 39] was 118% (inactive) and the viability [6, 40] was 124% (inactive). The viability [6, 41] was 97.4% (active) and the viability [6, 42] was 125% (inactive).
In the case of CCC1=C(C)CN(C(=O)NCCc2ccc(S(=O)(=O)NC(=O)NC3CCC(C)CC3)cc2)C1=O (stereo unspecified), the outcome [1] is reported as “inactive”, the outcome [2] is reported as “inactive” and the outcome [3] is reported as “inactive”. The outcome [4] was “inactive”, the z-score [5, 9] was -0.439 (inactive) and 0.644 (inactive) and 0.245 and the z-score [5, 10] was 0.486 and 0.124 and 2.28.
For CO[C@@H]1[C@@H](OC(N)=O)[C@@H](O)[C@H](Oc2ccc3c(O)c(NC(=O)c4ccc(O)c(CC=C(C)C)c4)c(=O)oc3c2C)OC1(C)C, the outcome [1] was “inactive”, the outcome [2] was “inactive” and the outcome [4] was “inactive”. For the same compound, the fold change [7, 43] was 0.761 (inactive), the fold change [7, 44] was 1.98 and the cell count [7, 45] was 10300. The cell count [7, 46] was 13600, the z-score [5, 9] was 0.0759 (inactive) and the z-score [5, 10] was -1.01.
In the case of O=C(NCCO[N+](=O)[O-])c1cccnc1, the outcome [1] is reported as “inactive”, the outcome [2] is reported as “inactive” and the outcome [4] is reported as “inactive”. For the same compound, the z-score [5, 9] was -0.335 (inactive) and 0.466 (inactive) and -0.214 (inactive) and the z-score [5, 10] was -0.979 and 0.348 and 0.117.
